We go through 18 compounds from PubChem BioAssay (Tox21).

The nature of assay [1]: qHTS assay to identify small molecule agonists of the RXR signaling pathway - cell viability counter screen (AID 1159529).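 For activity change, negative = cytotoxicity: HEK 293T cells carrying an RXR-alpha UAS beta-lactamase reporter; series mostly up to about 77 µM.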 Note: nearly all actives have a fitted effect of over 50% in size. Note: potency is the fitted concentration of half-maximal effect. In short, it runs like this:
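Viability read-out for the RXR-alpha agonist qHTS: luminescent CellTiter-Glo signal after 30 min at RT. HEK 293T bla reporter cells, 2% charcoal-stripped FBS, 16 hr compound incubation; tetraoctyl ammonium bromide as cytotoxic control.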
(In qHTS, concentration-response curves come from the screen itself.)

A short description of assay [2]: qHTS assay to identify small molecule antagonists of the retinoid acid receptor (RAR) signaling pathway - cell viability counter screen (AID 1159551). Note: nearly all actives have a fitted effect of over 35% in size. Note: potency is the fitted concentration of half-maximal effect. In short, it runs like this:
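Measured by luminescent ATP detection, viability reflects C3RL4 cells treated 6 h at 37 C with test chemicals in the presence of 1 uM (final) retinol.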

Assay [3] in a line: qHTS assay to identify small molecule antagonists of the retinoic acid receptor (RAR) signaling pathway (AID 1159552; note: nearly all actives have a fitted effect of over 50% in size; note: potency is the fitted concentration of half-maximal effect). In short, it runs like this:
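Using a RARE-driven luciferase construct in C3RL4 cells, retinol at 1 uM final provided the agonist stimulus while compounds were co-applied. After 6 hours at 37 C, luminescence was recorded to flag inhibitors of retinol signaling.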

A short description of assay [4]: qHTS assay to identify small molecule agonists of the retinoic acid receptor (RAR) signaling pathway (AID 1159553). In short, it runs like this: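 6 hr compound exposure (DMSO vehicle) of overnight-plated C3RL4 RARE-luc cells at 37 C; luminescence quantified after 30 min RT with luciferase reagent.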
The nature of assay [5]: qHTS assay to identify small molecule antagonists of the estrogen related receptor (ERR) signaling pathway from Tox21 library - cell viability counter screen (AID 1224834). Note: nearly all actives have a fitted effect of over 30% in size. Note: potency is the fitted concentration of half-maximal effect. In short, it runs like this:
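Seeded ERR cells were rested 6 h at 37 C/5% CO2 before compounds, positive and negative controls or DMSO were added. Incubation continued for 17.5 h, and viability was then quantified by CellTiter-Fluor fluorescence.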

For assay [6], the target named is Luciferin 4-monooxygenase (Photinus pyralis) (UniProt P08659). As to the kind of experiment: qHTS assay to identify small molecule inhibitors of firefly luciferase (AID 1224835). Note: series mostly up to about 120 µM; nearly all actives have a fitted effect of over 25% in size. In short, it runs like this:
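Inhibition of purified Photinus luciferase is measured by luminescence. Substrate levels (D-luciferin, ATP) sit at their KM values. Each compound is tested in a concentration series.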

Assay [7] is described as follows: qHTS assay to identify small molecule agonists of the constitutive androstane receptor (CAR) signaling pathway - cell viability counter screen (AID 1224836). For viability change, negative = cytotoxic: series mostly up to about 92 µM. Note: nearly all actives have a fitted effect of over 45% in size. Note: potency is the fitted concentration of half-maximal effect. In short, it runs like this: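 Multiplexed viability check: HepG2-CYP2B6-hCAR cells, 15-point compound dosing, 0.75 uM PK11195 final, 23 h at 37 C, CellTiter-Fluor fluorescence.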
Assay [8] is described as follows: qHTS assay to identify small molecule antagonists of the constitutive androstane receptor (CAR) signaling pathway - cell viability counter screen (AID 1224837). For activity change, negative = cytotoxicity: series mostly up to about 92 µM. Note: nearly all actives have a fitted effect of over 45% in size. Note: potency is the fitted concentration of half-maximal effect. In short, it runs like this: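 To flag cytotoxic false antagonists, HepG2 hCAR/CYP2B6-2.2kb cells were treated 23 hr with 15-concentration compound series and 50 nM CITCO at 37 C/5% CO2; CellTiter-Fluor fluorescence was the measured end point.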

A short description of assay [9]: qHTS assay to identify small molecule antagonists of the estrogen related receptor signaling pathway with the pleiotropic PPARgamma coactivator (PGC) from Tox21 10K library - cell viability counter screen (AID 1224840; active = well fitted cell-killing curve with a large enough effect in the repeat runs, not every such curve was filed as active; note: nearly all actives have a fitted effect of over 40% in size; note: potency is the fitted concentration of half-maximal effect). In short, it runs like this: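 Seeded PGC/ERR cells (2,000/well, 6 h, 37 C/5% CO2) get compound by pin tool; 17.5 h incubation at 37 C; CellTiter-Fluor added, 30 min, fluorescence measured.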

The target of assay [10] is Nuclear receptor subfamily 1 group I member 3 (Homo sapiens) (UniProt Q14994). As to the kind of experiment: qHTS assay to identify small molecule antagonists of the constitutive androstane receptor (CAR) signaling pathway (AID 1224838).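 Note: HepG2 cells stably expressing hCAR with CYP2B6 luciferase reporter stimulated by CITCO; nearly all actives have a fitted effect of over 40% in size.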 Note: potency is the fitted concentration of half-maximal effect. In short, it runs like this:
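Human hepatoma HepG2 cells expressing hCAR and a CYP2B6 promoter (2.2 kb) luciferase construct; compound titration (15 points) with 50 nM CITCO final, 24 h at 37 C/5% CO2; luminescence via ONE-Glo after 30 min at room temperature.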

Assay [11] shares this target. As to the kind of experiment: qHTS assay to identify small molecule agonists of the constitutive androstane receptor (CAR) signaling pathway (AID 1224839).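 For activation: HepG2 cells stably carrying human CAR and a CYP2B6 luciferase reporter; series mostly up to about 92 µM.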 Note: nearly all actives have a fitted effect of over 15% in size. Note: potency is the fitted concentration of half-maximal effect. In short, it runs like this: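 Using human hepatoma HepG2 cells engineered with hCAR and a CYP2B6-2.2kb reporter, 15-concentration compound series were incubated 24 h alongside PK11195 at 0.75 uM final, with luminescence quantified afterwards.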

A short description of assay [12]: qHTS assay to identify small molecule antagonists of the estrogen related receptor signaling pathway with the pleiotropic PPARgamma coactivator (PGC) from Tox21 10K library (AID 1224841; call rule not given here; note: actives are mostly falling curves and most rising ones were filed inactive; nearly all actives have a fitted effect of over 50% in size; note: potency is the fitted concentration of half-maximal effect; for activity, negative = inhibition: series mostly up to about 92 µM). In short, it runs like this:
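Test chemicals dissolved in DMSO were applied to pre-incubated (6 h) PGC/ERR cells at 2,000 cells/well for an 18 h, 37 C treatment; reporter luminescence was then read using One-Glo.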

Assay [13] can be described thus: qHTS assay to identify small molecule agonists of the estrogen related receptor signaling pathway with the pleiotropic PPARgamma coactivator (PGC) from Tox21 10K library (AID 1224842). Note: nearly all actives have a fitted effect of over 15% in size. In short, it runs like this: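 Luminescence from One-Glo (30 min, room temperature) measured after PGC/ERR cells had 18 h at 37 C with pinned compound (23 nL in DMSO). Cells had been seeded at 2,000 per well and pre-incubated 6 h.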

Assay [14] has as its target Thyrotropin receptor (Homo sapiens) (UniProt P16473). As to the kind of experiment: qHTS assay to identify small molecule agonists of the thyroid stimulating hormone receptor (TSHR) signaling pathway (AID 1224843; calls by dose curve; note: nearly all actives have a fitted effect of over 45% in size). In short, it runs like this: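 Agonist activity read as cAMP rise via d2/cryptate HTRF competition, 1 h room-temperature detection, in HEK293 cells expressing TSHR. Fifteen-point titrations, each run in triplicate, with a 30 min room-temperature incubation beforehand.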

Inconclusive results are not listed. Unmarked numbers belong to inactive results. The source made the active and inactive calls. Unless noted, calls come from the whole dose curve; as a rule, active = well fitted curve in the direction sought with a large enough effect in the repeat runs; inconclusive = weak or mixed curves; inactive = no such curve, though single readings can be large; an effect the other way counts as inactive or inconclusive.
% is set by controls: 0 for no effect and ±100 for the full control effect.

Chain of Luciferin 4-monooxygenase (Photinus pyralis) (P08659 whole entry, looked up): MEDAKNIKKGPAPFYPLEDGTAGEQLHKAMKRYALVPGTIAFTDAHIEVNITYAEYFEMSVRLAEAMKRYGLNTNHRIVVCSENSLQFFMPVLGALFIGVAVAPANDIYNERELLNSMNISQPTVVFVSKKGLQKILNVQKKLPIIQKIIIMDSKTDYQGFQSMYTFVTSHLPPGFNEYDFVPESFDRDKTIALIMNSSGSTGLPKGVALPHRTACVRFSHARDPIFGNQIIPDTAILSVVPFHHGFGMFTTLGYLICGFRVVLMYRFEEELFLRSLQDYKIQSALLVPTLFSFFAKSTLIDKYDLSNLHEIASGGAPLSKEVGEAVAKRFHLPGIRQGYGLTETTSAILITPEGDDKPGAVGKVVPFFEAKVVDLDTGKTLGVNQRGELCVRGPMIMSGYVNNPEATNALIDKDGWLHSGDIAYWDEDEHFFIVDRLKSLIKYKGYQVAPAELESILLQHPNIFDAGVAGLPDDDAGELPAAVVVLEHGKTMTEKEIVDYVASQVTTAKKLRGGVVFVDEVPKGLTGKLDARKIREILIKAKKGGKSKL
Chain of Thyrotropin receptor (Homo sapiens) (P16473 whole entry, looked up): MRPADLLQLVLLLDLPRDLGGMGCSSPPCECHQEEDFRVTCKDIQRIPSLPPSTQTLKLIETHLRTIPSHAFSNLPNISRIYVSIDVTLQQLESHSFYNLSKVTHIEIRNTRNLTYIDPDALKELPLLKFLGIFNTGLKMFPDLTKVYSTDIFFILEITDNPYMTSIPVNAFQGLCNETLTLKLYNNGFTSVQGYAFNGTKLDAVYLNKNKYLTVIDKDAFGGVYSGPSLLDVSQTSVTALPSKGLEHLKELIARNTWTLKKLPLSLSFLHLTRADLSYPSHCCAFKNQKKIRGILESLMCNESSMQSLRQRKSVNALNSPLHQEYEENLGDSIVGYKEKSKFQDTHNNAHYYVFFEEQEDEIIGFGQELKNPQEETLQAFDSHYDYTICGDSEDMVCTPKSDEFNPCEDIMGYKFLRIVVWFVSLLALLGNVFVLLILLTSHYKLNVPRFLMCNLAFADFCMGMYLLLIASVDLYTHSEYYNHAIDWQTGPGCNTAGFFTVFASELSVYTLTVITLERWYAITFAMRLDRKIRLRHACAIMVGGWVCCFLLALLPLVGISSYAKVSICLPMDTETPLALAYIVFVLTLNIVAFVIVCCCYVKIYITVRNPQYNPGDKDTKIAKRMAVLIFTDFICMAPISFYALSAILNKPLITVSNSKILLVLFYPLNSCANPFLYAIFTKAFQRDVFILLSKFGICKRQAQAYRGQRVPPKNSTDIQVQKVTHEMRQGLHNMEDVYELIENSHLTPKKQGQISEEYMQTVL
Chain of Nuclear receptor subfamily 1 group I member 3 (Homo sapiens) (Q14994 whole entry, looked up): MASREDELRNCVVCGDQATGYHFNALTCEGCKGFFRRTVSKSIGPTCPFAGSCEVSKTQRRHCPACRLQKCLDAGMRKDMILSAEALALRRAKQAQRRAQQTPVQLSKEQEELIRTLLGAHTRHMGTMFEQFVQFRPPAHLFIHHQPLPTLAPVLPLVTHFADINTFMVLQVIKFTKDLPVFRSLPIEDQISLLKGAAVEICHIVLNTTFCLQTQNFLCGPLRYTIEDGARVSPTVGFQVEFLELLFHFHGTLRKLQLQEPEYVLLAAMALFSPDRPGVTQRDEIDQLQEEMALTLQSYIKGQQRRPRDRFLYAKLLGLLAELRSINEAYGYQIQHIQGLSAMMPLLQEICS

Regarding `N#Cc1ccc(N(CC(N)=O)CC(F)(F)F)cc1C(F)(F)F`, the Potency result in assay [1], in assay [2], in [3], in assay [4], in [5] and in assay [6] was “inactive” throughout. Moreover, the Potency result in [7], in [8] and in assay [9] was “inactive” each time.

Regarding `CCCN`, the Potency entry in assay [1], in [2], in [3], in [4], in [5] and in assay [6] was “inactive” in each case. Moreover, the Potency result in assay [7], in [8] and in [9] was “inactive” throughout.

`CCCCON=O`: the Potency result in assay [1], in [2], in assay [3], in assay [4], in assay [5] and in assay [6] was “inactive” in each case. In addition, the Potency result in assay [7], in assay [8], in assay [10], in assay [11], in [9] and in assay [13] was “inactive” throughout. For the same compound, the Potency result in assay [14] was “inactive”. In addition, the Potency in assay [12] was 49.8 µM (active).

As to `O=C(O)CCCCCCNC1c2ccccc2CCc2ccccc21`, the Potency result in assay [1], in assay [2], in [3], in [4], in [5] and in [6] was “inactive” each time. The Potency entry in assay [7], in [8] and in assay [9] was “inactive” each time.

Regarding `CC1CN1` (centres undefined), the Potency result in assay [1], in [2], in [3], in assay [4], in assay [5] and in assay [6] was “inactive” in each case. Besides, the Potency result in assay [7], in assay [8], in [10], in assay [11] and in assay [9] was “inactive” each time.

In the case of `Cc1cc2c3c(c1)C(c1ccccc1)=N[C@@H](NC(=O)c1ccncc1)C(=O)N3CC2`, the Potency result in assay [1], in assay [2], in assay [3], in assay [4], in [5] and in assay [6] was “inactive” in each case. Besides, the Potency entry in assay [8], in assay [10], in assay [11], in [9], in [12] and in assay [13] was “inactive” in each case. In addition, in assay [14], the Potency result is “inactive”.

In the case of `CCC[CH2][Sn]([CH2]CCC)([CH2]CCC)[CH2]CCC`, the Potency in assay [1] is 21.9 µM (active); in assay [2] it was 43.3 µM (active); in [3], 9.69 µM (active); in assay [5], 27.3 µM (active); in assay [7] it was 15.4 µM (active); in assay [8] it was 24.3 µM (active). Moreover, the results for the Potency in assay [10] and in assay [9] were 9.69 µM (active) and 17.2 µM (active), respectively. For the same compound, the Potency result in [4], in assay [6] and in assay [12] was “inactive” throughout.

Consider `CC(C)NCC(O)c1ccccc1Cl` (centres undefined), for which the Potency result in assay [1], in assay [2], in assay [3], in assay [4], in assay [5] and in assay [6] was “inactive” in each case. Also, the Potency entry in assay [7], in [8], in assay [10], in assay [11], in assay [9] and in [12] was “inactive” each time. Further, in [13], the Potency result was “inactive”.

For `CN(C)CCc1c[nH]c2ccccc12`, the Potency entry in assay [1], in assay [2], in assay [3], in [4], in assay [5] and in assay [6] was “inactive” in each case. For the same compound, the Potency result in assay [7], in [8], in assay [10], in [11], in assay [9] and in [14] was “inactive” each time.

Take `C#CC1(O)CCCCC1`: the Potency entry in assay [1], in [2], in assay [3], in assay [4], in [5] and in assay [6] was “inactive” in each case. The Potency entry in assay [7], in assay [8], in [9], in assay [12], in assay [13] and in [14] was “inactive” throughout.

In the case of `O=[N+]([O-])c1ccc(CCl)cc1`, the Potency result in assay [1], in [2], in [3], in assay [4], in assay [5] and in assay [6] was “inactive” each time. Moreover, the Potency result in assay [7], in [8], in assay [10], in assay [11], in [9] and in [13] was “inactive” in each case. The Potency result in assay [14] is “inactive”.

Take `O=C(NC(=O)c1ccccc1Cl)Nc1ccc(OC(F)(F)F)cc1`: the Potency result in assay [1], in assay [2], in assay [3], in assay [4], in assay [5] and in assay [6] was “inactive” throughout. For the same compound, the Potency entry in [7], in assay [8], in assay [10] and in [9] was “inactive” in each case.

Take `CC1CCCC1`: the Potency entry in assay [1], in [2], in assay [3], in assay [4], in [5] and in [6] was “inactive” throughout. For the same compound, the Potency entry in [7], in assay [8], in assay [10], in assay [11], in assay [9] and in [14] was “inactive” in each case.

Consider `CSSC`, for which the Potency result in assay [1], in assay [2], in assay [3], in [4], in assay [5] and in assay [6] was “inactive” in each case. Moreover, the Potency entry in assay [11], in [9], in [12], in [13] and in assay [14] was “inactive” each time. The Potency in assay [10] is 22 µM (active).

For `CCOC(=O)CCN(SN(C)C(=O)Oc1cccc2c1OC(C)(C)C2)C(C)C`, the Potency entry in assay [1], in assay [2], in assay [4], in assay [5], in assay [6] and in assay [7] was “inactive” throughout. The Potency result in assay [8], in [10], in assay [13] and in [14] was “inactive” throughout. The Potency was 61.1 µM (active) in assay [3], 27.3 µM (active) in [11] and 30.6 µM (active) in [12].

Consider `Clc1c(Cl)c(Cl)c(Cl)c(Cl)c1Cl`, for which the activity change, negative = cytotoxicity in assay [1] is 0.339% [at 6.97 µM]; in assay [2], 0.805% [at 8.39 µM]; in [8], 2.2% [at 8.39 µM]. The activity, negative = inhibition in assay [3] is 2.67% [at 8.39 µM]; in assay [10], 2.04% [at 8.39 µM]. For the same compound, the values for the activation in [4] and in assay [11] were -1.82% [at 8.36 µM] and -1% [at 8.39 µM], respectively. For the same compound, the viability change, negative = cytotoxic was 3.08% [at 8.39 µM] in [5], -2.28% [at 8.39 µM] in assay [7] and 8.1% [at 8.39 µM] in assay [9]. Besides, in assay [6], the activity change, negative = inhibition is 2.81% [at 10.5 µM].

As to `CCNc1nc(NC(C)C(C)C)nc(SC)n1` (centres undefined), the Potency result in assay [1], in [2], in assay [3], in assay [4], in assay [5] and in assay [6] was “inactive” each time. The Potency result in assay [10] and in assay [9] was “inactive” in each case. For the same compound, in assay [11], the Potency was 48.6 µM (active).

`O=C(Cl)c1ccccc1F`: the Potency entry in assay [1], in assay [2], in [3], in assay [4], in assay [5] and in [6] was “inactive” each time. Besides, the Potency result in assay [7], in assay [8], in assay [10], in assay [11] and in [9] was “inactive” throughout.
